Records with an inconclusive call do not appear. Calls of active or inactive are those of the source.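 Rule for the calls, unless noted: active = normalized viability below 100% at a tested concentration; inactive = the rest.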

Test [1] is described as follows: viability loss in pontine glioma line – cell-based, SU-DIPG-XVII, MIPE5.0, CellTiter-Glo, qHTS, dose response (AID 1347060; cut-off not given, nearly all actives have AC50 up to about 26 µM;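 for AC50: cells exposed to compound for 48 hours before viability readout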). Particulars: CellTiter-Glo ATP luminescence. Background: ATP-based viability assays read luminescence as a measure of living cells.
The nature of test [2]: viability loss in pontine glioma line – cell-based, SU-DIPG-XIII, MIPE4.0, CellTiter-Glo, qHTS, dose response (AID 1347061; cut-off not given, nearly all actives have AC50 up to about 37 µM;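 note: cells exposed to compound for 48 hours before readout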). The following applies: CellTiter-Glo ATP luminescence.
The nature of test [3]: viability loss in pontine glioma line – cell-based, JHH-DIPG-1, MIPE4.0, CellTiter-Glo, qHTS, dose response (AID 1347062; cut-off not given, nearly all actives have AC50 up to about 27 µM;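 for AC50: cells exposed to compound for two days before readout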). Particulars: JHH-DIPG-1 viability, CellTiter-Glo ATP luminescence.
Test [4] can be described thus: viability loss in pontine glioma line – cell-based, SU-DIPG-IV, MIPE4.0, CellTiter-Glo, qHTS, dose response (AID 1347063; cut-off not given, nearly all actives have AC50 up to about 30 µM;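 note: compound exposure lasted 48 hours before the viability readout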). The following applies: CellTiter-Glo ATP luminescence.
Test [5] is described as follows: viability loss in pontine glioma line – cell-based, SU-DIPG-XIII, MIPE5.0, CellTiter-Glo, qHTS, dose response (AID 1347064; cut-off not given, nearly all actives have AC50 up to about 23 µM;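 for AC50: cells exposed to compound for 48 hours before the viability read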). The following applies: CellTiter-Glo ATP luminescence.
Test [6] can be described thus: growth inhibition of DIPG cells – cell-based, MIPE4.0 library, CellTiter-Glo luminescence, qHTS (AID 1347066; cut-off not given, nearly all actives have AC50 up to about 30 µM;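 note: cells exposed to compound for 48 hours before readout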). The following applies: SU-DIPG-VI viability, CellTiter-Glo ATP luminescence.
Test [7] can be described thus: JHH-DIPG-1 glioma cell viability, MIPE5.0 library, CellTiter-Glo luminescence, qHTS (AID 1347067; cut-off not given, nearly all actives have AC50 up to about 26 µM;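 note: cells exposed to compound for 48 hours before readout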). Particulars: JHH-DIPG-1 glioma viability, CellTiter-Glo ATP luminescence.
The nature of test [8]: growth inhibition of DIPG cells – cell-based, MIPE5.0 library, qHTS (AID 1347068; cut-off not given, nearly all actives have IC50 up to about 30 µM;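 for IC50: cells exposed to compound for 48 hours before viability readout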). Particulars: SU-DIPG-XXV viability. A general note: Quantitative high-throughput screening tests each substance at several concentrations.
The nature of test [9]: viability loss with induced miR-34 in A549 – imaging, A549 dox-inducible miR-34, nuclei and caspase counts, primary screen (AID 1347080;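 active = compounds whose cell count with miR-34 switched on is under 0.7 times the count with it off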). Particulars: A549 miR-34 inducible, Hoechst nuclei count, 48 h.
Test [10] is described as follows: MELAS cybrid and Rieske KO viability enhancers – cell-based, MELAS cybrids, Rieske KO mouse fibroblasts, CellTiter-Glo, primary screen (AID 1508586;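 active = mean z-score across replicates of 1.96 or higher in either the MELAS or the Rieske mutant cell line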;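 note: z relative to plate mean and SD of compound and empty wells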). Particulars: low glucose.
A short description of test [11]: viability loss in pontine glioma line – cell-based, SU-DIPG-XXV, MIPE5.0, CellTiter-Glo, qHTS, dose response (AID 1347065; cut-off not given, nearly all actives have AC50 up to about 26 µM;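 note: cells exposed to compound for 48 hours before ATP readout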). The following applies: CellTiter-Glo ATP luminescence.
The nature of test [12]: drug combination growth inhibition, ovarian cancer – cell-based, oncology-focused library, rucaparib conditional, profiling panel (AID 1508598). The following applies: patient-derived ovarian cancer cells, CellTiter-Glo viability, 144 h, stronger effect = lower value.
[13] abbreviates: stronger effect = lower value, cell number ratio, induced over uninduced.
Where [14] appears, read: measured here: relative caspase fold change +Dox/-Dox.
The mark [15] stands for this setting: measured here: total cells with miR-34 induction, stronger effect = lower value.
[16] abbreviates: measured here: total cells without miR-34 induction.
The mark [17] stands for this setting: MELAS cybrid survival, CellTiter-Glo 48 h, stronger effect = higher value.
Where [18] appears, read: Rieske KO mouse fibroblast survival, CellTiter-Glo 72 h.

For `CC(C)c1noc(N2CCC(COc3ccc(-c4ccc(S(C)(=O)=O)cc4)nc3)CC2)n1`, the call in test [1], in [2], in test [3], in test [4], in [5] and in [6] was inactive. For the same compound, the outcome in test [7] and in [8] was inactive. The fold change is 0.733 (inactive) in test [9] (setting [13]) and 1.55 in test [9] (setting [14]). Also, the cell count turned out to be 5110 in test [9] (setting [15]) and 6980 in test [9] (setting [16]). The z-score in test [10] (setting [17]) is -0.22 (inactive); in test [10] (setting [18]) it was 0.941.
Take `Clc1ccc2c(N3CCN(CCCN4CCN(c5ccnc6cc(Cl)ccc56)CC4)CC3)ccnc2c1`: the compound was classed as inactive in [1], in test [2], in [3], in test [4], in [5] and in test [6]. For the same compound, the call in [7] and in test [8] was inactive. Besides, the fold change in test [9] (setting [13]) is 0.978 (inactive); in test [9] (setting [14]), 1.67. Besides, the cell count in test [9] (setting [15]) was found to be 8600; in test [9] (setting [16]), 8790.
With `CC(C)c1cc(-c2n[nH]c(=O)n2-c2ccc3c(ccn3C)c2)c(O)cc1O`, the half-maximal activity concentration (AC50) (in general, the midpoint of the concentration-response curve, whichever way the signal moves) is 37.2 nM (active) in test [1]; 132 nM (active) in [2]; 66.2 nM (active) in test [3]; 59 nM (active) in [4]; 41.7 nM (active) in [5]; 37.2 nM (active) in test [11]. In addition, the IC50 – broadly, the concentration that inhibits the measured activity by half – in test [8] is 83.3 nM (active). Besides, the fold change was 1.03 (inactive) in [9] (setting [13]) and 0.773 in test [9] (setting [14]). The cell count in test [9] (setting [15]) worked out at 1450; in test [9] (setting [16]) it was 1400. The z-score in test [10] (setting [17]) was 3.03 (active); in test [10] (setting [18]) it was 0.0782. The viability (in general, a read-out of living cells in per cent, often relative to untreated cells) in test [12] (at 0.000305 µM, OCI-C5x cells, with rucaparib 10 µM, 100% = cells with rucaparib alone) is 102% (inactive); in [12] (at 0.000305 µM, OCI-C5x cells, without rucaparib), 108% (inactive); in test [12] (at 0.000305 µM, OCI-P5x cells, with rucaparib 20 µM, 100% = cells with rucaparib alone), 116% (inactive); in test [12] (at 0.000305 µM, OCI-P5x cells, without rucaparib), 121% (inactive); in [12] (at 0.00122 µM, OCI-C5x cells, with rucaparib 10 µM, 100% = cells with rucaparib alone) it was 100% (inactive); in [12] (at 0.00122 µM, OCI-C5x cells, without rucaparib) it was 98.2% (active). Moreover, the viability was 124% (inactive) in test [12] (at 0.00122 µM, OCI-P5x cells, with rucaparib 20 µM, 100% = cells with rucaparib alone); 119% (inactive) in test [12] (at 0.00122 µM, OCI-P5x cells, without rucaparib); 96.9% (active) in test [12] (at 0.00488 µM, OCI-C5x cells, with rucaparib 10 µM, 100% = cells with rucaparib alone); 110% (inactive) in test [12] (at 0.00488 µM, OCI-C5x cells, without rucaparib); 126% (inactive) in test [12] (at 0.00488 µM, OCI-P5x cells, with rucaparib 20 µM, 100% = cells with rucaparib alone); 124% (inactive) in [12] (at 0.00488 µM, OCI-P5x cells, without rucaparib). Further, the viability in [12] (at 0.0195 µM, OCI-C5x cells, with rucaparib 10 µM, 100% = cells with rucaparib alone) was 117% (inactive); in [12] (at 0.0195 µM, OCI-C5x cells, without rucaparib) it was 117% (inactive); in test [12] (at 0.0195 µM, OCI-P5x cells, with rucaparib 20 µM, 100% = cells with rucaparib alone), 85.2% (active); in test [12] (at 0.0195 µM, OCI-P5x cells, without rucaparib) it was 104% (inactive); in test [12] (at 0.0781 µM, OCI-C5x cells, with rucaparib 10 µM, 100% = cells with rucaparib alone), 44.1% (active); in test [12] (at 0.0781 µM, OCI-C5x cells, without rucaparib), 14.7% (active). For the same compound, the viability in [12] (at 0.0781 µM, OCI-P5x cells, with rucaparib 20 µM, 100% = cells with rucaparib alone) was 18.8% (active); in [12] (at 0.0781 µM, OCI-P5x cells, without rucaparib), 10.9% (active); in test [12] (at 0.313 µM, OCI-C5x cells, with rucaparib 10 µM, 100% = cells with rucaparib alone), 11.6% (active); in test [12] (at 0.313 µM, OCI-C5x cells, without rucaparib), 6.96% (active); in test [12] (at 0.313 µM, OCI-P5x cells, with rucaparib 20 µM, 100% = cells with rucaparib alone), 6.88% (active); in test [12] (at 0.313 µM, OCI-P5x cells, without rucaparib), 5.54% (active). Moreover, the viability was 10% (active) in test [12] (at 1.25 µM, OCI-C5x cells, with rucaparib 10 µM, 100% = cells with rucaparib alone); 6.57% (active) in test [12] (at 1.25 µM, OCI-C5x cells, without rucaparib); 5.29% (active) in [12] (at 1.25 µM, OCI-P5x cells, with rucaparib 20 µM, 100% = cells with rucaparib alone); 4.83% (active) in [12] (at 1.25 µM, OCI-P5x cells, without rucaparib); 8.35% (active) in test [12] (at 5 µM, OCI-C5x cells, with rucaparib 10 µM, 100% = cells with rucaparib alone); 6.47% (active) in test [12] (at 5 µM, OCI-C5x cells, without rucaparib). Also, the viability in [12] (at 5 µM, OCI-P5x cells, with rucaparib 20 µM, 100% = cells with rucaparib alone) was 6.04% (active); in [12] (at 5 µM, OCI-P5x cells, without rucaparib), 5.33% (active).

Source of the values: PubChem BioAssay.
